Experimental data taken from ChEMBL document CHEMBL4513216, “Probing the Open Global Health Chemical Diversity Library for Multistage-Active Starting Points for Next-Generation Antimalarials” (ACS Infect Dis, 2020).
The whole screen tested about 65,000 compounds, of which about 2,100 (3.2%) showed an effect of 50% or more. The median lay at about -52%. What follows is part of a selection rich in strong results, with near analogues and random picks from the rest.

What follows are molecules tested on Plasmodium falciparum (assay: Screen against P. falciparum Asexual Blood Stage (ABS), at 5uM). Settings: tested at 5 uM.
Type: functional, Dd2

Structure (SMILES)	INHIBITION
CCNC(=O)CCC(=O)NC(C)Cc1ccccc1Br (stereo not drawn)	-67.5%
O=C(NC[C@H]1C[C@@H]2CCN1C[C@@H]2CN1CCOCC1)Nc1ccccc1	-40.4%
O=C(Nc1cccnc1)[C@H]1C[C@H]2OCC[C@H]2N(CC2CC2)C1	-67.1%
CN1CCN(S(=O)(=O)c2ccccc2)Cc2cccnc21	-41.3%
O=C(c1cnn2c1OCCC2)N1CCC2(CC1)OCCO2	-54.5%
C[C@H]1C[C@@H]2CCN(Cc3nccs3)C[C@H]2O1	-9.59%
Fc1cnc(N2CCN3C[C@H](Oc4cccnc4)C[C@H]3C2)nc1	-61.4%
CC(C)c1noc(CN(Cc2cccnc2)C2CN3CCC2CC3)n1 (stereo not drawn)	-90.3%
COCCN1CCN(c2ccc(C)nn2)Cc2cccnc21	-2.72%
O=C(c1ccco1)N1C[C@H]2CCCN(Cc3ccncc3)[C@H]2C1	-19.6%
O=C(c1[nH]nc(C2CC2)c1Cl)N1CCN(S(=O)(=O)c2ccccc2)CC1	75.8%
Cc1ccc(CN2CCO[C@@H]3[C@@H](OCc4cccnc4)CC[C@@H]32)o1	-89.9%
Cc1nn(C)c(C)c1C(C(=O)O)N1CC=C(c2ccccc2)CC1 (stereo not drawn)	-74.2%
c1ccc(OC[C@]23COC[C@H]2CN(C2CCOCC2)C3)nc1	2.04%
Cc1ccc2c(c1)C(NC(C)C)CC21CCNCC1 (stereo not drawn)	-41.2%
O=C1N(Cc2cccnc2)C[C@H]2CN(C3CCOCC3)CCN12	-55.6%
COCCN1CCCC12CCCN(c1ncccn1)C2 (stereo not drawn)	-47.3%
c1cc(COC[C@H]2CCC[C@]23CNCCO3)ccn1	14.9%
COCCN1CCN(Cc2ccco2)Cc2ccc(C)nc21	-85%
Cc1ccc(S(=O)(=O)N2C[C@@H]3CCN[C@@H]3C2)cc1	4.39%
CN1CCN(c2ccc(F)cc2C(N)=O)CC1	-105%
CCc1ncc(CN2CCC3(CCCN(CC4CCC4)C3)C2)cn1 (stereo not drawn)	8.28%
CC(NCc1ccc(OCC(N)=O)cc1)c1ccc2c(c1)CCCC2 (stereo not drawn)	73.4%
Cc1ccc(C)c(OCCNC(=O)[C@@H]2CCCCN2)c1	79.4%
O=C(O)[C@]12CCCN(C3CCOC3)C[C@H]1CN(c1ncccn1)C2 (stereo partly drawn)	-128%

Structure (SMILES)	INHIBITION
O=C(Cc1ccc(CO)cc1)N1CCN(CC2CC2)[C@@H]2CS(=O)(=O)C[C@@H]21	-55.1%
CCCc1nc(N(C)CCN2CCCCCC2)c2cnn(C)c2n1	92.9%
COc1ncccc1CN1C[C@H]2CCN(C(C)C)C[C@H]2C1	9.06%
CN(Cc1ccco1)[C@@H]1CN(Cc2cccnc2)[C@@H]2CCCO[C@H]12	-40.9%
O=C(Cc1cnccn1)N1C[C@@H]2CC[C@H]1CN(Cc1cscn1)C2	-120%
Cc1nc(CN2CCN3C[C@H](Oc4cncnc4)C[C@H]3C2)cs1	-50.1%
CSc1nccc(N2CCC3(CCCN(CC4CC4)C3)C2)n1 (stereo not drawn)	-48.7%
CN(C)C[C@H]1C[C@@H]2CN(Cc3ccoc3)C[C@@H]2O1	20.7%
c1ccc(CN2CCCC3(CCN(Cc4cccs4)C3)C2)nc1 (stereo not drawn)	73.8%
CN(C)CCN1CC2(CCCN(c3ncc(Cl)cc3F)C2)CCC1=O (stereo not drawn)	82.8%
NC(=O)CN1CCCN(C(=O)COc2cccc(F)c2)CC1	-58.7%
O=C(Cn1ccc2c(Cl)cccc21)N1CCC2(CC1)OCCO2	-85.8%
Cn1cc(CN2CCC3(CCCN3Cc3cccnc3)CC2)cn1	-18.8%
CC(C)NC(=O)CN1CCSC2(CCCCC2)C1	-66.6%
CN1CCC2(CCN(C(=O)c3cccnc3)C2)C1 (stereo not drawn)	-11.5%
CC(NCCN1CCC(N(C)C)CC1)c1ccc(Cl)s1 (stereo not drawn)	75.4%
CO[C@H]1CCN(Cc2cccc(C)n2)[C@@H]2CN(Cc3cccnc3)C[C@H]12	70.4%
Cc1nc(CN2C[C@@H]3CN(C(=O)Cc4ccccn4)C[C@@H]3C2)cs1	-41.5%
NC(Cc1nc(-c2ccccc2)no1)c1ccccc1 (stereo not drawn)	-253%
CC(C)N(CCNC(=O)c1[nH]nc2ccc(I)cc12)C(C)C	86.9%
Cc1cc(N2CCOC(c3ccccn3)C2)nc(N)n1 (stereo not drawn)	75.1%
COC[C@H]1CCC[C@]12CN(Cc1cccc(C)n1)CCO2	-25.5%
CC(C)N1[C@H](CN2CCCC2)C[C@@H]2CN(Cc3ccoc3)CC[C@@H]21	76.2%
Clc1cc(N2CCN3CCCCC3C2)nc2[nH]ccc12 (stereo not drawn)	42.6%
c1cnc(N2CCC3(CCCN(CC4CC4)C3)CC2)nc1	41.7%

Structure (SMILES)	INHIBITION
NCCn1nc(C2CCN(Cc3ccccc3Cl)C2)c2nccnc21 (stereo not drawn)	80.1%
CN1CCN(c2ncccn2)CC12CCC(=O)N(CC1CC1)CC2 (stereo not drawn)	-74.4%
c1ccc(O[C@@H]2CO[C@@]3(CCCN(CC4CCOCC4)C3)C2)nc1	3.78%
CCCC(=O)NS(=O)(=O)c1ccc(C#N)c(C(F)(F)F)c1	-56%
CCCN1C[C@@H]2CC[C@H]1CN(C(=O)Cn1c(C)cc(C)nc1=O)C2	-79.2%
O=C1N(c2cncnc2)CCC12CCCN(Cc1ccccn1)C2 (stereo not drawn)	-36.2%
Cn1ncc2c(NC3CN4CCC3CC4)nc(-c3ccncc3)nc21 (stereo not drawn)	0.572%
COCCN(CCOC)C(=O)c1cn(C(C)(C)C)c2ncccc12	-81.6%
Cc1ccc(OCC(=O)N2CCN[C@H]3CS(=O)(=O)C[C@H]32)cn1	-103%
O=C(NC[C@]12COC[C@H]1CN(Cc1cccnc1)C2)C1CCC1	-49.9%
COc1cccc(OC)c1CNC(Cc1ccsc1)c1ccc(C)cn1 (stereo not drawn)	92.5%
Cc1noc(C)c1CN1C[C@H](OCC(=O)N(C)C)[C@H]2COC[C@H]21	-85.8%
Cc1cc(C)c2cc(CNC3CCCCC3)c3nn(C)c(=O)n3c2c1	79.7%
Cc1cccc(CN2CCN3C(=O)NC[C@H]3C2)n1	-4.56%
CN(C)c1nc(N)nc(CN2CCC(c3ccccc3)CC2)n1	80.4%
CC(Cn1cccn1)NCc1csc2c1CCCC2 (stereo not drawn)	39.2%
CC(C)(C)n1cc(C2=CCN(CCNC(=O)c3ccccc3)CC2)cn1	19.4%
c1ccc(CN2C[C@@H]3OCCN(c4ncccn4)[C@@H]3C2)nc1	-56.2%
c1cc2c(cc1CN1CC[C@H]3CO[C@H](CN4CCCC4)[C@H]3C1)OCO2	78.6%
CS(=O)(=O)CC1(CNc2ccc(C#N)c(C(F)(F)F)c2)CC1	-27%
O=C1C[C@@H]2CC[C@H](CN1)N2C1CSCCSC1	-45.6%
CC(C)N1CCc2c(CN(C)Cc3ccco3)cncc2C1	-16.1%
CC(Cn1cccn1)NCC(=O)NCCc1cccs1 (stereo not drawn)	-8.14%
CNC(=O)[C@H]1C[C@@H]2CCN(Cc3ccncc3)C[C@H]2O1	-70.6%
CCC(=O)NCC(=O)NC(Cc1ccccc1)c1sccc1C (stereo not drawn)	85.5%

Structure (SMILES)	INHIBITION
CN(C(=O)Cc1ccn(C)c1)C1CCCN(C2Cc3ccccc3C2)C1 (stereo not drawn)	-32.4%
Cc1ccnc(CC(C)N(C)Cc2ccc3c(c2)CCO3)c1 (stereo not drawn)	-33.2%
CCC/C=C/c1ccc(CN2CCN(C)CC2)cn1	0.24%
Cc1sc2nc(CCN)nc(N3CC(N4CCCCC4)C3)c2c1C	81.6%
Cn1cccc1CNCC1CCCn2cc(C(C)(C)C)nc21 (stereo not drawn)	75.7%
c1cnc(N2C[C@H]3CN(CC4CCOC4)C[C@H]3C2)nc1 (stereo partly drawn)	-53%
CN(CCc1ccccc1)Cc1c(C2CC2)[nH]c2ncccc12	-22.1%
Cc1ncc(CN2CCC3(CCCN(CC4CCC4)C3)C2)cn1 (stereo not drawn)	-45.2%
COc1cccc(CC(C)NC(=O)NCCc2cccnc2)c1 (stereo not drawn)	-58.4%
c1cnc(NC[C@H]2OC[C@@H]3CCN(Cc4ccsc4)C[C@@H]32)nc1	-30.5%
O=C(C1CNCCO1)N1CCCC(c2ccccc2)(c2ccccc2)C1 (stereo not drawn)	79.5%
CN(Cc1ccccc1-n1cccn1)C[C@@H]1CCCN2CCCC[C@H]12	76%
c1cncc(CN2CCN3C[C@H](Oc4cncnc4)C[C@H]3C2)c1	-155%
CNC(=O)c1ccc2c(c1)C1(CCN(C(C)C)CC1)C(=O)N2	-45.1%
Cc1cnn(CCNCC(O)COc2c(Cl)cccc2Cl)c1 (stereo not drawn)	81.9%
CC1CCN(CC(=O)NC2CCN(C(C)c3ccccc3)CC2)CC1 (stereo not drawn)	84.3%
CCc1cccc(NC(=O)CCN2CC=C(c3cnn(C)c3)CC2)c1	-33.3%
O=C(c1ccno1)N1CC[C@@H]2CN(C3CCOCC3)CCO[C@@H]2C1	-25%
CNc1ncc(CN(C)c2ncnc3onc(C)c23)cn1	-3.41%
c1ccc(CO[C@H]2CO[C@@]3(CCN(Cc4ccoc4)C3)C2)nc1	14.1%
CCOc1ccc(Br)cc1C1CCCCN1 (stereo not drawn)	78.2%
CCc1cc(CN2C[C@@H]3CC[C@H]2CN(C2Cc4ccccc4C2)C3)on1	88.2%
N#CC1CCCN(c2nc(-c3ccccc3)nc3c2CCNCC3)C1 (stereo not drawn)	79.9%
